Activity calls are given as the source filed them. How the source made its calls: active means hit-call score of the fitted dose curve at least 0.9, where 1 is the maximum; inactive means score below 0.9.
read-out: Vascular cell adhesion molecule 1 (VCAM1), VCAM1 (gene 7412); experiment: BSK_4H_VCAM1: BioMAP Diversity Plus: 4H Assay for Vascular cell adhesion molecule 1 (VCAM1) Biomarker Activity (AID 2283033); settings: primary human endothelial cells (HUVEC); actives raise or lower the signal
Method: BSK_4H is a cell-based, multiplexed-readout assay that uses umbilical vein endothelium, a human vascular primary cell, with measurements taken at 24 hours after chemical dosing in a 96-well plate.BSK_4H_VCAM1 is an assay component measured in the BSK_4H assay. It measures VCAM-1 antibody related to regulation of gene expression using ELISA technology.Data from the assay component BSK_4H_VCAM1 was analyzed into 1 assay endpoint. This assay endpoint, BSK_4H_VCAM1, was analyzed with bidirectional fitting relative to DMSO as the negative control and baseline of activity. Using a type of binding reporter, gain or loss-of-signal activity can be used to understand changes in the signaling as they relate to the gene VCAM1. Furthermore, this assay endpoint can be referred to as a primary readout, because this assay has produced multiple assay endpoints where this one serves a signaling function. To generalize the intended target to other relatable targets, this assay endpoint is annotated to the cell adhesion molecules intended target family, where the subfamily is Immunoglobulin CAM.
The levels of cell surface (or secreted, indicated by the prefix "s") biomarker endpoints were measured by ELISA. Overt cytotoxicity to cells in confluent adherent cultures (all systems other than the BT system) was assessed by measuring total protein levels using sulforhodamine B (SRB) staining in parallel cultures at the time of biomarker measurements, indicated as SRB endpoints. For proliferation assays for adherent cell types, individual cell types are cultured at sub-confluence and relative cell numbers quantified by SRB staining at time points optimized for each system (48 h: 3C and CASM3C systems; 72 h: BT and HDF3CGF systems; 96 h: SAg system). SRB was performed by staining cells with 0.1% SRB after fixation with 10% TCA and reading wells at 560 nm.Viability and proliferation of PBMC (T cells) was quantified by Alamar Blue reduction for the SAg and BT systems. For PBMC viability (referred to as PBMC Cytotoxicity within the assay endpoint names), cells were plated (75,000/well in a 96-well plate) and then chemical samples added for 1 h before addition of activators, SEB and TSST-1 (20 ng/mL final concentration each). Cells were incubated for 90 h. Then, Alamar Blue (20 uL/well) (Invitrogen, Cat DAL1100) was added for 6 h, and the plates were read with a fluorescence microplate reader at 546/580 nm (excitation/emission). For PBMC proliferation, cells were plated and activated as above but incubated for only 16 h prior to addition of Alamar Blue. Plates were read after 6 h.

| SMILES | outcome | AC50 |
| --- | --- | --- |
| C[Si]1(C)O[Si](C)(C)O[Si](C)(C)O[Si](C)(C)O1 | inactive | – |
| O=C(OCCCCCOC(=O)c1ccccc1)c1ccccc1 | inactive | – |
| NCCO | inactive | – |
| Cc1ccc(C)c(C)c1 | inactive | – |
| O=C(O)Cc1ccccc1Nc1c(Cl)cccc1Cl | inactive | – |
| C=CCOC(=O)c1ccccc1C(=O)OCC=C | inactive | – |
| Cc1oc(-c2ccccc2)nc1CCOc1cccc2c1ccn2CCC(=O)O | inactive | – |
| CCCCCCCCCCCC(=O)OC | inactive | – |
| Nc1ccccc1N | – | 4.07 µM (active) |
| COc1cc(C=O)ccc1O | inactive | – |
| CCCCC(CC)COC(=O)CC(C(=O)OCC(CC)CCCC)S(=O)(=O)O (stereo not given) | – | 34.5 µM (active) |
| CC(CO)OC(C)CO (stereo not given) (tested in a mixture with another compound) | inactive | – |
| NC(=O)Cn1c(=O)cc(CCN2CCN(c3nccc4sccc34)CC2)c2ccc(F)cc21 | – | 7.88 µM (active) |
| CC(C)c1ccc(C(=O)N=C(N)N)cc1S(C)(=O)=O | inactive | – |
| Cc1nc(-c2ccc3c(c2)CCN(CCC2CCC(NC(=O)/C=C/c4ccc(F)cc4)CC2)CC3)no1 (stereo not given) | – | 9.3 µM (active) |
| Cc1cccc(C)c1O | inactive | – |
| COc1ccc(S(=O)(=O)N2C(=O)[C@@](c3ccccc3OC)(N3C[C@H](O)C[C@H]3C(=O)N(C)C)c3cc(Cl)ccc32)c(OC)c1 | inactive | – |
| Cc1cccc([N+](=O)[O-])c1C | inactive | – |
| CCCCCCCCCCC | inactive | – |
| Cc1ccccc1Cl | inactive | – |

| SMILES | outcome | AC50 |
| --- | --- | --- |
| CCCc1cc(=O)[nH]c(=S)[nH]1 | inactive | – |
| CCCCCCC(=O)OCC | inactive | – |
| OC[C@@H](O)[C@@H](O)[C@H](O)[C@H](O)CO | inactive | – |
| CCCCCCCCCCO | inactive | – |
| CC(=O)Oc1ccccc1C(=O)O | inactive | – |
| Cc1ccc(Cl)cc1 | inactive | – |
| NCC1(Cc2noc(=O)[nH]2)CCCCC1 | inactive | – |
| CCOc1ccc2c(c1)C(C)=CC(C)(C)N2 | inactive | – |
| CCOC(=O)C(C)(C)Oc1ccc(Cl)cc1 | inactive | – |
| CCCCCC(=O)O | inactive | – |
| Nc1ccc2c(c1)C(=O)c1ccccc1C2=O | inactive | – |
| CCCCCCCCCCCCCCCC | inactive | – |
| Cc1cc(=O)[nH]c(=S)[nH]1 | inactive | – |
| O=C(N[C@@H](Cc1ccccc1)[C@@H](O)C(=O)N1C[C@@H](O)[C@@H](O)C1)c1cc2cc(Cl)ccc2[nH]1 | inactive | – |
| CNCc1cc(F)ccc1Oc1ccc(Cl)c(Cl)c1 | inactive | – |
| CCCCCCOCCO | inactive | – |
| CN[C@H]1CC[C@@H](c2ccc(Cl)c(Cl)c2)c2ccc(S(N)(=O)=O)cc21 | – | 17.3 µM (active) |
| COc1cc(S(=O)(=O)O)c(C)cc1N=Nc1c(O)ccc2cc(S(=O)(=O)O)ccc12 | inactive | – |
| Cc1cc(NC(=O)C(=O)O)cc(C)c1Oc1ccc(O)c2c1CCC2 | inactive | – |
| CCCCCCCCCCCCCO | – | 36.1 µM (active) |

Reference: PubChem BioAssay (EPA / NIEHS)
